# The supplement of paper PMC8975748
# Structures can show the parent of a compound that is named as a salt. ± gives the standard deviation of the averaged measurements.
# Columns and labels:
# [1] = tested on: Saccharomyces cerevisiae BY4741 SeMeCo community; experiment: mean cell size (pixel area) (pixels); higher = larger cells; conditions: 10 µM; 24 h; SM minimal medium
# Outline: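 Yeast cells were fixed with paraformaldehyde, imaged by automated confocal microscopy and analysed in Harmony to obtain mean cell pixel area per well. They came from a four-plasmid fluorescent Saccharomyces cerevisiae BY4741 community, each plasmid complementing one auxotrophy and carrying a fluorescent marker. Before imaging, 70 µl of culture at OD600 = 0.3 was incubated for 24 h in SM medium in 384-well plates predosed acoustically with drug (final 10 µM). Values are means of 3 replicates. Same SeMeCo high-content imaging drug screen: Selleck FDA-approved drugs at 10 µM, 24 h in SM medium, 384-well plates, 3 replicates.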
# [2] = tested on: Saccharomyces cerevisiae BY4741 SeMeCo community; experiment: z-score of subpopulation abundance vs DMSO median, subpopulation auxotrophic for M; higher = larger share of this subpopulation than in DMSO controls; conditions: 10 µM; 24 h; SM minimal medium; subpopulation (auxotrophy): M
# Outline: (§1)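 A Saccharomyces cerevisiae BY4741 community carried four plasmids, each restoring one auxotrophy and encoding a distinct fluorescent protein. It was pre-grown overnight to OD600 1.0, diluted to 0.3, and 70 µl was added to 384-well plates acoustically predosed with library drugs (10 µM final), then grown 24 h in minimal SM medium. Cells were paraformaldehyde-fixed and imaged by automated confocal microscopy, with single-auxotroph fluorescent strains setting thresholds and autofluorescence correction. Each subpopulation's abundance was scored as a z-score against the vehicle-well median.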
# [3] = tested on: Saccharomyces cerevisiae BY4741 SeMeCo community; experiment: z-score of subpopulation abundance vs DMSO median, subpopulation auxotrophic for L; higher = larger share of this subpopulation than in DMSO controls; conditions: 10 µM; 24 h; SM minimal medium; subpopulation (auxotrophy): L
# Outline: as §1
# [4] = tested on: Saccharomyces cerevisiae BY4741 SeMeCo community; experiment: z-score of subpopulation abundance vs DMSO median, subpopulation auxotrophic for U; higher = larger share of this subpopulation than in DMSO controls; conditions: 10 µM; 24 h; SM minimal medium; subpopulation (auxotrophy): U
# Outline: as §1
# [5] = tested on: Saccharomyces cerevisiae BY4741 SeMeCo community; experiment: z-score of subpopulation abundance vs DMSO median, subpopulation auxotrophic for H; higher = larger share of this subpopulation than in DMSO controls; conditions: 10 µM; 24 h; SM minimal medium; subpopulation (auxotrophy): H
# Outline: as §1
# [6] = tested on: Saccharomyces cerevisiae BY4741 SeMeCo community; experiment: z-score of subpopulation abundance vs DMSO median, subpopulation auxotrophic for LM; higher = larger share of this subpopulation than in DMSO controls; conditions: 10 µM; 24 h; SM minimal medium; subpopulation (auxotrophy): LM
# Outline: as §1
# [7] = tested on: Saccharomyces cerevisiae BY4741 SeMeCo community; experiment: z-score of subpopulation abundance vs DMSO median, subpopulation auxotrophic for HM; higher = larger share of this subpopulation than in DMSO controls; conditions: 10 µM; 24 h; SM minimal medium; subpopulation (auxotrophy): HM
# Outline: as §1
# [8] = tested on: Saccharomyces cerevisiae BY4741 SeMeCo community; experiment: z-score of subpopulation abundance vs DMSO median, subpopulation auxotrophic for HU; higher = larger share of this subpopulation than in DMSO controls; conditions: 10 µM; 24 h; SM minimal medium; subpopulation (auxotrophy): HU
# Outline: as §1
# [9] = tested on: Saccharomyces cerevisiae BY4741 SeMeCo community; experiment: z-score of subpopulation abundance vs DMSO median, subpopulation auxotrophic for UM; higher = larger share of this subpopulation than in DMSO controls; conditions: 10 µM; 24 h; SM minimal medium; subpopulation (auxotrophy): UM
# Outline: as §1
# [10] = tested on: Saccharomyces cerevisiae BY4741 SeMeCo community; experiment: z-score of subpopulation abundance vs DMSO median, subpopulation auxotrophic for HL; higher = larger share of this subpopulation than in DMSO controls; conditions: 10 µM; 24 h; SM minimal medium; subpopulation (auxotrophy): HL
# Outline: as §1
# [11] = tested on: Saccharomyces cerevisiae BY4741 SeMeCo community; experiment: z-score of subpopulation abundance vs DMSO median, subpopulation auxotrophic for HLU; higher = larger share of this subpopulation than in DMSO controls; conditions: 10 µM; 24 h; SM minimal medium; subpopulation (auxotrophy): HLU
# Outline: as §1
# [12] = tested on: Saccharomyces cerevisiae BY4741 SeMeCo community; experiment: z-score of subpopulation abundance vs DMSO median, subpopulation auxotrophic for HUM; higher = larger share of this subpopulation than in DMSO controls; conditions: 10 µM; 24 h; SM minimal medium; subpopulation (auxotrophy): HUM
# Outline: as §1
# [13] = tested on: Saccharomyces cerevisiae BY4741 SeMeCo community; experiment: z-score of subpopulation abundance vs DMSO median, subpopulation auxotrophic for LUM; higher = larger share of this subpopulation than in DMSO controls; conditions: 10 µM; 24 h; SM minimal medium; subpopulation (auxotrophy): LUM
# Outline: as §1
# [14] = tested on: Saccharomyces cerevisiae BY4741 SeMeCo community; experiment: z-score of prototroph abundance vs DMSO median; higher = larger share of this subpopulation than in DMSO controls; conditions: 10 µM; 24 h; SM minimal medium; subpopulation (auxotrophy): Prototroph
# Outline: as §1
# [15] = tested on: Saccharomyces cerevisiae BY4741 SeMeCo community; experiment: z-score of subpopulation abundance vs DMSO median, subpopulation auxotrophic for LU; higher = larger share of this subpopulation than in DMSO controls; conditions: 10 µM; 24 h; SM minimal medium; subpopulation (auxotrophy): LU
# Outline: as §1
# [16] = tested on: Saccharomyces cerevisiae BY4741 SeMeCo community; experiment: z-score of subpopulation abundance vs DMSO median, subpopulation auxotrophic for HLM; higher = larger share of this subpopulation than in DMSO controls; conditions: 10 µM; 24 h; SM minimal medium; subpopulation (auxotrophy): HLM
# Outline: as §1
# [17] = tested on: Saccharomyces cerevisiae BY4741 SeMeCo community; experiment: z-score of subpopulation abundance vs DMSO median, subpopulation auxotrophic for HLUM; higher = larger share of this subpopulation than in DMSO controls; conditions: 10 µM; 24 h; SM minimal medium; subpopulation (auxotrophy): HLUM
# Outline: as §1
SMILES,mean cell size [1],z-score of subpopulation abundance [2],z-score of subpopulation abundance [3],z-score of subpopulation abundance [4],z-score of subpopulation abundance [5],z-score of subpopulation abundance [6],z-score of subpopulation abundance [7],z-score of subpopulation abundance [8],z-score of subpopulation abundance [9],z-score of subpopulation abundance [10],z-score of subpopulation abundance [11],z-score of subpopulation abundance [12],z-score of subpopulation abundance [13],z-score of prototroph abundance [14],z-score of subpopulation abundance [15],z-score of subpopulation abundance [16],z-score of subpopulation abundance [17]
OC(CCN1CCCCC1)(c1ccccc1)C1CCCCC1 (stereo not given) [Trihexyphenidyl hydrochloride],12.5 ± 0.24,0.49,0.5,0.45,-0.13,-0.29,-0.75,-0.18,0.41,-0.03,-0.09,-0.31,0.73,–,–,–,–
NCCNc1ccc(NCCN)c2c1C(=O)c1ccncc1C2=O [Pixantrone Maleate],11.8 ± 0.17,–,1.31,2.84,3.74,-5.3,-5.86,4.69,-7.68,9.63,7.46,-5.6,-4.09,3.16,2.14,-2.2,-1.46
"CCC(=O)Oc1ccc2c(c1)CCC1C2CCC2(C)C(OC(=O)CC)CCC12 (stereo not drawn) [Estradiol dipropionate(17-Beta-Estradiol-3,17-Dipropionate)]",–,0.21,-1.37,0.61,-1.21,-0.31,-0.18,0.2,0.34,-0.96,-0.61,-0.16,-0.6,0.27,–,–,-1.07
Cc1ccc(-c2ncc(Cl)cc2-c2ccc(S(C)(=O)=O)cc2)cn1 [Etoricoxib],12.4 ± 0.17,–,0.57,-0.32,-0.35,0.07,-0.1,-0.51,–,-0.03,0.34,-0.71,-0.03,-0.04,-0.52,-0.16,-0.24
OB1OCc2cc(F)ccc21 [Tavaborole (AN-2690)],14 ± 0.24,1,–,-3.62,14.2,6.17,27.5,5.21,7.1,–,23.2,16.9,16.4,-16.4,–,98,47.7
CN(C)CCCN1c2ccccc2CCc2ccc(Cl)cc21 [Clomipramine HCl],12.55 ± 0.052,–,-0.45,1.4,-0.49,-0.41,0.1,0.31,0.93,-0.45,-0.16,1.2,1.56,-0.93,0.32,0.29,1.45
COc1cc([C@@H]2c3cc4c(cc3[C@@H](O[C@@H]3O[C@@H]5CO[C@@H](c6cccs6)O[C@H]5[C@H](O)[C@H]3O)[C@H]3COC(=O)[C@H]23)OCO4)cc(OC)c1O [Teniposide],12.5 ± 0.04,–,1.6,0.19,0.91,1.46,0.99,1.34,0.67,1.18,2.62,1.08,1.42,-1.62,0.76,1,0.55
CCCCN(CCCC)CC(O)c1cc(Cl)cc2c1-c1ccc(Cl)cc1/C2=C/c1ccc(Cl)cc1 (stereo not given) [Lumefantrine],–,-0.39,–,1.6,–,-0.24,0.53,0.43,2.56,-0.58,-0.32,1.37,0.62,-1,–,-0.39,-0.39
C=CCCCCCCCCC(=O)[O-].C=CCCCCCCCCC(=O)[O-].[Zn+2] [Zinc Undecylenate],11.6 ± 0.15,-3.83,–,-0.17,-1.44,–,–,–,–,-0.05,3.75,–,-0.54,2.41,–,-0.76,–
"OCc1ccc(Cl)cc1Cl [2,4-dichlorobenzyl alcohol]",12.32 ± 0.052,-0.73,0.8,0.58,0,0.21,–,-0.65,-0.17,0.12,0.04,-0.47,-0.03,-0.15,–,–,0.69
CC(C)c1nc(N(C)S(C)(=O)=O)nc(-c2ccc(F)cc2)c1/C=C/[C@@H](O)C[C@@H](O)CC(=O)O [Rosuvastatin],11.22 ± 0.092,–,2.53,-1.39,4.84,0,2.17,1.77,–,5.32,1.68,2.38,1.84,-2.69,1.31,3.7,2.76
CCN(CC)CC#CCOC(=O)C(O)(c1ccccc1)C1CCCCC1 (stereo not given) [Oxybutynin chloride],12.57 ± 0.03,–,-0.83,-0.51,–,-0.32,0.06,-0.4,-1.11,-0.93,-0.57,-0.97,-0.46,1.15,-1.2,-0.24,-0.26
O=C(O)Cc1ccccc1Nc1c(Cl)cccc1Cl [Diclofenac Sodium],–,0.68,–,–,-0.51,-0.23,-0.3,-1.76,-1.45,-0.56,-1.75,-1.27,-0.98,1.13,–,-0.07,–
O=c1[nH]c(=O)n([C@H]2C[C@H](O)[C@@H](CO)O2)cc1/C=C/Br [Brivudine],12.41 ± 0.042,0.48,–,–,-2.5,-1.47,-0.22,-0.94,–,-1.84,-0.95,-0.74,-0.74,0.4,–,-1.12,-1.13
